FEN1 inh: qHTS Assay for the Inhibitors of Human Flap endonuclease 1 (FEN1). P39748. AID 588795, 2011. Recombinant FEN1 flap cleavage, fluorescence, 15 min. Potency, µM (doses to about 114 µM), inactives show at the highest dose activity change, negative = inhibition, most hits filed as inhibitors. hit rate 0.35% among 390,000; also: % is scaled to controls: 0 for no effect and ±100 for the full control effect; nearly all actives have a fitted effect of over 65% in size
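Compounds are tested as a concentration series against 10 nM FEN1; after a 15 min room-temperature preincubation, 50 nM substrate starts cleavage, with plate reads at 0 and 15 min. Normalized responses are fitted by a Hill equation.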
Pol eta inh: qHTS for Inhibitors of Polymerase Eta | AID 588591, 2011 | recombinant Pol eta, fluorescent DNA replication assay | hit rate 1.2% among 390,000 | DNA polymerase eta (Homo sapiens), Q9Y253 | Potency, µM (top dose mostly 114 µM), for the others: at the top dose activity change, negative = inhibition, hits mostly inhibitors; also: % is scaled to controls: 0 for no effect and ±100 for the full control effect
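Fluorescent replication assay: 50 nM final substrate added after a 15 min room-temperature compound preincubation with 10 nM enzyme. Signal taken at 0 min and again at 10 min.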
POLI inh: qHTS for Inhibitors of Polymerase Iota. DNA polymerase iota (Homo sapiens), Q9UNA4. hit rate 1% among 390,000. Potency, µM (top dose mostly 115 µM), for inactives: at the top dose activity, negative = inhibition, hits mostly inhibitors. Pol iota fluorescent replication assay, 10 min. AID 588590, 2011
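Pol iota at 10 nM preincubated 15 min with compounds at room temperature; reaction started with fluorescent substrate, 50 nM final. Fluorescence read kinetically at 0 and 10 min; buffer-only wells as negative control.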
WRN inhibitor: qHTS for Inhibitors of WRN Helicase | WRN helicase unwinding, fluorescent forked duplex, kinetic | AID 651768, 2012 | Potency, µM (top dose mostly 114 µM), without a hit: at the highest dose activity change, negative = inhibition, hits mostly inhibitors | hit rate 0.46% among 360,000; also: % is scaled to controls: 0 for no effect and ±100 for the full control effect; nearly all actives have a fitted effect of over 55% in size
Target sequence (Q14191 whole entry, looked up): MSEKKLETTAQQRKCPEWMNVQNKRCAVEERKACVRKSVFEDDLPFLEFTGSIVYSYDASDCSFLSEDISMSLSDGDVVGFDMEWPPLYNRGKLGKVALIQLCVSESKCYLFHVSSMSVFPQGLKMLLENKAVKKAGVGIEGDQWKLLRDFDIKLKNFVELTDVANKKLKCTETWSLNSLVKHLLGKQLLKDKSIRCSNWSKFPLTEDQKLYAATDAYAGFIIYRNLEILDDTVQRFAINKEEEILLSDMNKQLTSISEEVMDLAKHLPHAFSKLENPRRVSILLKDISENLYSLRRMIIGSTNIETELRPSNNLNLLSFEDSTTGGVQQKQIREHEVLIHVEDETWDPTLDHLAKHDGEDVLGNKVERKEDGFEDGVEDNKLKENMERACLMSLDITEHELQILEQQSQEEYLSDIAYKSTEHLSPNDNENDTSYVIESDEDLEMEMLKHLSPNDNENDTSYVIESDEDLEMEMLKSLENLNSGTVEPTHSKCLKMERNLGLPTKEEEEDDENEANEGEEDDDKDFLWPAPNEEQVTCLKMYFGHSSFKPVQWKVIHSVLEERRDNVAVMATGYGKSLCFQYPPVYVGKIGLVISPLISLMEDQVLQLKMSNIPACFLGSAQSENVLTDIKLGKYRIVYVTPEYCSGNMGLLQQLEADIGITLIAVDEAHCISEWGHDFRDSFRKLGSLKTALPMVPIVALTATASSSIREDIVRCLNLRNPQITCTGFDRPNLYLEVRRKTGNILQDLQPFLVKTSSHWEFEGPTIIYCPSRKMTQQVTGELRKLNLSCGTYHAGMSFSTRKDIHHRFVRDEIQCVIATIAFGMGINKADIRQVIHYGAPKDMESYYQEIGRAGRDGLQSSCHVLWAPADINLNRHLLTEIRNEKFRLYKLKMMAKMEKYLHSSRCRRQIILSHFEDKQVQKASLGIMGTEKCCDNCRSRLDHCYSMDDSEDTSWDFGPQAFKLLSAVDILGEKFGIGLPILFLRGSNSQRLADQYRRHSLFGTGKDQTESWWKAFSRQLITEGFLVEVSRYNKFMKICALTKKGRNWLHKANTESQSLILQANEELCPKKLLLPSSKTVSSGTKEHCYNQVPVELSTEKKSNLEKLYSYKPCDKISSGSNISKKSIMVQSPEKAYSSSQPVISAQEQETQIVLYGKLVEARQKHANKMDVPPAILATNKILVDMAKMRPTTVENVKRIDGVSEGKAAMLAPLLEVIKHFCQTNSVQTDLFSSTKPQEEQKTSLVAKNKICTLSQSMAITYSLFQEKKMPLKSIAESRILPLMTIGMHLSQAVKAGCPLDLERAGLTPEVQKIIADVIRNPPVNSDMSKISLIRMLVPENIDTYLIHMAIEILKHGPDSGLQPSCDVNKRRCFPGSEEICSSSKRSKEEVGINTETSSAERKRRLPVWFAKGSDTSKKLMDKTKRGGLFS
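Kinetic red-fluorescence monitoring (525/598 nm) tracks WRN helicase activity after 100 nM fluorophore-quencher forked duplex and 2 mM ATP are added to 20 nM enzyme pretreated 15 min at room temperature with compound.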
POLB inh: qHTS Assay for Inhibitors of DNA Polymerase Beta; P06746; Pol beta primer extension/strand displacement, fluorescence kinetic; Potency, µM (highest dose often 114 µM), for the others: at the top dose activity change, negative = inhibition, usual class: inhibitors; hit rate 1.3% among 340,000; also: % is scaled to controls: 0 for no effect and ±100 for the full control effect
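Human Pol beta at 10 nM; strand-displacement substrate 50 nM final. Compound exposure 15 min at room temperature before start, reaction 10 min at room temperature.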
POLK inh: qHTS for Inhibitors of Polymerase Kappa; DNA polymerase kappa (Homo sapiens), Q9UBT6; purified Pol kappa, fluorescent DNA synthesis assay, 10 min; Potency, µM (highest dose often 107 µM), for the others: at the highest dose activity, negative = inhibition, most hits filed as inhibitors; hit rate 0.53% among 400,000; AID 588579, 2011; also: % is scaled to controls: 0 for no effect and ±100 for the full control effect
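Enzyme at 10 nM met test compounds for 15 min at room temperature. Substrate addition (50 nM final) began the reaction, which was monitored by fluorescence at 0 and 10 min.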
Numbers without * were called inactive; ? = inconclusive; · = no result shown; [ ] = dose if it differs, or a comment. Compounds with a hit are over-represented: about 2.4% of the library has one in this group of screens. Calls follow the shape of the dose curve; as a rule, active = well fitted curve in the direction sought with a large enough effect; inconclusive = small, poorly fitted or top-dose-only effect, or another doubt; inactive = no such curve, though single readings can be large; an effect the other way counts as inactive or inconclusive. Potency is read from the fitted curve at half-maximal effect.

SMILES	FEN1 inh	Pol eta inh	POLI inh	WRN inhibitor	POLB inh	POLK inh
O=c1c(C=NCc2ccccc2)c(NCc2ccccc2)nc2ccccn12	-2.6%	-5.2%	-16.6%	-13.1%	31.7%	-12.8%
O=C(C[n+]1ccc(C(=O)N/N=C/c2ccc(O)cc2)cc1)c1ccccc1	-2.5%	?	37.7%	-23.3%	56.2µM*	-13.0%
O=c1cc(-c2ccc(O)cc2O)oc2ccccc12	·	·	·	·	·	-11.1%[19.4 µM]
COc1ccc(-n2c(=O)c3c(c4cc(OC)ccc4n3C)n(Cc3cccc(OC)c3)c2=O)cc1	4.3%	-4.6%	12.4%	·	-13.8%	-10.0%
COc1ccc(NC(=O)CSc2nc(N)c(NC(=O)c3ccccc3F)c(=O)[nH]2)cc1	-0.2%	-6.8%	11.2%	-13.8%	37.3%	-11.8%
C#CCOCCOCCOCCNc1nc(N2CCN(C(=O)CCCCCCCCCCNC(=O)Cn3cc(CCCCCN)nn3)CC2)nc(N2CCN(C(=O)CCCCCCCCCCNC(=O)[C@H]([C@@H](C)CC)n3cc(CCCCCN)nn3)CC2)n1	?	?	?	56.2µM*	·	7.4%
NC(=O)c1ccc(NC(=O)COC(=O)c2ccc(Cl)nc2)cc1	-8.8%	-1.0%	-10.4%	-3.4%	·	-12.6%
Cc1cccc(NC(=O)CN2C(=O)N/C(=C/c3ccc(-c4cccc(C(=O)O)c4C)o3)C2=O)c1	-14.3%	79.4µM*	-8.7%	-18.0%	?	-23.4%
C=CCn1c(SC(F)F)nc2scc(-c3ccco3)c2c1=O	-16.6%	-18.2%	8.7%	-17.6%	9.3%	-10.3%
O=C(N/N=C/c1ccncc1)c1cccs1	-0.7%	4.1%	15.0%	-1.0%	14.0%	5.2%
O=C(NCc1ccco1)c1cccn2c(=O)c3cc4ccccc4cc3nc12	·	·	·	·	14.1µM*	·
CC(C)C(C)NC(=O)CSc1nc2scc(-c3ccco3)c2c(=O)n1-c1ccccc1 (stereo not given)	-2.4%	?	?	-10.1%	-4.4%	-18.5%
Cc1c(N2C(=O)c3ccc4c5c(ccc(c35)C2=O)CC4)c(=O)n(-c2ccccc2)n1C	50.1µM*	2.82µM*	5.62µM*	?	5.01µM*	50.1µM*
Cc1ccc(O)c(N=CC2=C(O)c3ccccc3C2=O)c1	-30.8%	17.8µM*	?	-11.4%[11.6 µM]	?	-25.4%
Cc1ccc(C2C(C#N)=C(N)SC(N)=C2C#N)c(C)c1	-10.2%	9.0%	25.1µM*	-31.7%	-7.4%	-7.5%
Cc1ccc(-c2cc(C(=O)N3CCN(c4ccc(F)cc4)CC3)c3ccccc3n2)o1	6.4%	?	35.5µM*	-18.7%	28.2µM*	-21.0%
Cc1cc(C)c(S(=O)(=O)Nc2ccc(O)cc2)cc1C	-2.5%	-6.1%	8.1%	1.3%	12.3%	-5.9%
O=C(/C=C/Nc1ccccc1C(=O)O)c1cccs1	5.8%	-7.0%	22.0%	11.4%	10.8%	0.9%
O=c1cc(-c2cccc(F)c2)[nH]c2cc(Cl)ccc12	·	·	·	·	·	-7.7%
COc1cccc(NC(=O)C2CCN(S(=O)(=O)c3c(C)noc3/C=C/c3cccs3)CC2)c1	-16.1%	-11.5%	?	·	2.9%	-19.2%
CN1C/C(=C/c2ccccc2[N+](=O)[O-])C(=O)/C(=C\c2ccccc2[N+](=O)[O-])C1	?	?	89.1µM*	-8.4%[11.6 µM]	·	?
COc1ccc(C[C@@](C)(N)C(=O)O)cc1OC	·	·	·	·	·	-1.1%[12 µM]
CC(C)c1ccc(NC(=O)c2cc(S(=O)(=O)NCc3ccccc3Cl)ccc2F)cc1	-19.2%	-28.6%	4.7%	·	1.3%	-5.4%[60.1 µM]
O=C(COc1ccccc1)Nc1sc2c(c1C(=O)NCc1cccnc1)CCCC2	9.0%	?	?	-27.9%[57.1 µM]	35.5µM*	-12.9%
O=c1c(-c2cc(F)cc(F)c2)nc2cnc(N3CCNCC3)nc2n1Cc1cccs1	·	·	·	·	·	28.2µM*
SMILES	FEN1 inh	Pol eta inh	POLI inh	WRN inhibitor	POLB inh	POLK inh
Cc1ccc(C2C(C#N)=C(N)Oc3n[nH]c(-c4cccnc4)c32)o1 (stereo not given)	-0.2%	-9.2%	28.2µM*	1.9%	8.8%	6.9%
O=C(Nc1nc2c(F)cc(F)cc2s1)c1ccc(S(=O)(=O)N2CCc3ccccc32)cc1	10.2%	-10.7%	?	·	31.6µM*	-11.0%[60.1 µM]
COc1ccc(-n2c(-c3ccc(Cl)cc3Cl)n[nH]c2=S)c(OC)c1	-12.0%	-19.4%	56.8%	79.4µM*	48.9%	0.4%
Cc1cnc(C=NNC(N)=S)c2cccc(N)c12	?	5.01µM*	2.24µM*	?	·	?
Cc1ccc(C)c(N2CCN(C(c3ccccc3)c3nnc(-c4ccccc4F)o3)CC2)c1 (stereo not given)	9.3%	-25.7%	-4.3%	·	-21.8%	4.5%
O=C(O)CNS(=O)(=O)c1ccc2c3c(cccc13)C(=O)N2	?	31.6µM*	?	56.2µM*	9.5%	?
O=C(Nc1ccc(Oc2ccccc2)cc1)C1CCCO1 (stereo not given)	-15.7%	10.1%	-13.1%	-15.4%	79.4µM*	-10.0%
O=C1CSC(=S)N1/N=C/c1ccc2c(c1)OCCO2	5.2%	-6.6%	?	-31.1%	-6.6%	-4.1%
CC(=O)c1cccc(NC(=O)Cn2cc(C(=O)c3cccc(Cl)c3)c(=O)c3ccc(C)nc32)c1	-20.4%	-0.5%	89.1µM*	·	15.0%	-6.6%
CC(=O)N(c1ccc2oc(=O)sc2c1)S(=O)(=O)c1ccc(C(=O)O)cc1	-19.8%	35.5µM*	3.55µM*	?	-16.1%	?
C=CCc1ccccc1OCCSc1nc(-c2ccccc2F)nc2cc(=O)[nH]n12	-6.3%	?	?	·	10µM*	-38.8%
CCOc1ccc(NC(=O)COC(=O)c2ccccc2OCc2ccccc2Br)cc1	6.5%	·	-17.7%	·	·	-6.3%

Screening data from PubChem.
